From PubChem BioAssay AID686934 (National Center for Advancing Translational Sciences (NCATS), 2013)
Inconclusive results are not listed. Unmarked numbers belong to inactive results. Calls follow the shape of the dose curve; as a rule, active = well fitted curve in the direction sought with a large enough effect; inconclusive = small, poorly fitted or top-dose-only effect, or another doubt; inactive = no such curve, though single readings can be large or run the other way.

Experiment: qHTS screen for small molecules that inhibit ELG1-dependent DNA repair: SAR in Cell-Based Luciferin Counter Assay
Settings: cell-based luciferase counter-screen, luminescence; series mostly up to 45.7 µM; activity change, negative = inhibition: at the top concentration
Description: Cancer cells divide rapidly compared to normal cells in the body. During cell division, cancer cells need to duplicate their genome by DNA replication. The failure of genome duplication leads to cancer cells' death. Therefore, inhibitors of DNA replication could specifically kill cancer cells. Based on this concept, many chemotherapeutic agents were developed and have been used to treat cancer patients. However, there are a limited number of agents available in the clinical setting, and some of those that do exist have low efficacy and severe side effects. Therefore, if we can find the compounds that effectively block DNA replication either by directly damaging DNA or by inhibiting other cellular mechanisms, the options for cancer treatment will be broadened. With this in mind, we developed a quantitative high-throughput ELG1-luciferase reporter gene assay. Small molecules that specifically block ELG1 function in response to DNA damage can be identified by monitoring the suppression of luciferase activity. Since ELG1 defines a pathway for repairing DNA damage, agents blocking ELG1 function can be used to sensitize cancer cells to chemotherapeutic agents whose mechanism of action involves the induction of DNA damage. This assays is a counterscreen, that is more specifically, a cell-based luciferase assay following treatment with putative ELG1 antagonists to eliminate luciferase enhancers/inhibitors NIH Molecular Libraries Probe Production Network [MLPCN] NIH Chemical Genomics Center [NCGC] MLPCN Grant: R03 MH092164 Assay Provider: Kyungjae Myung, NHGRI, NIH
3 uL of substrate reagent will be pipetted into each well in 1536-well white, solid-bottom plates using a FRD dispenser, followed by addition of 23 nL of DMSO or compounds by pintool. After compound addition, 1 µL of luciferase will be added into the wells. The plates will be read in a ViewLux CCD-based plate reader.
In the case of CCCC(=O)O[C@@H]1[C@@H](C)[C@@]2(O)[C@@H](C=C(CO)C[C@]3(O)C(=O)C(C)=C[C@@H]23)[C@@H]2C(C)(C)[C@]12OC(=O)CCC, the “activity change, negative = inhibition” value is reported as 64.7%.
With CN[C@@H]1C[C@@]2(C)O[C@@H]([C@@H]1OC)n1c3ccccc3c3c4c(c5c6ccccc6n2c5c31)C(=O)NC4 the “activity change, negative = inhibition” value was -73.1%.
In the case of O=C(CCl)c1ccc(O)c(O)c1, the “activity change, negative = inhibition” value is reported as -10.9%.
With CC(=O)OCC1=C[C@H]2[C@@H]3C(C)(C)[C@]3(OC(=O)Cc3ccccc3)C[C@@H](C)[C@]2(O)[C@@H]2C=C(C)C(=O)[C@@]2(O)C1 the “activity change, negative = inhibition” value was 51.3%.
With CCCCCC1C(=O)O[C@H](C)[C@@H](NC(=O)c2cccc(NC=O)c2O)C(=O)OC(C)C1OC(=O)CC(C)C (stereo partly specified) the “activity change, negative = inhibition” value was 4.59%.
For CCCSc1ccc2nc(NC(=O)OC)[nH]c2c1, the “activity change, negative = inhibition” value was 64.3%.
